Only some compounds are listed: those with a hit (about 2.5% of all), similar ones and a draw of the others.
AI-2 QS modul = Vibrio harveyi AI-2 quorum sensing modulation | Vibrio harveyi JMH597 AI-2 luminescence/OD600 ratio, 9 h; active compounds read low; strain lacks LuxN and CqsS sensors; 0 = neutral-control median | activity change, % at 7.5 µM | hit rate 0.4% among 300,000; in the data active means activity change below about -75%, passing the limit was not always enough;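 further: luminescence divided by OD600 gain over 9 h not by final OD600 alone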
ATG4B inh = inhibitors of human ATG4B cysteine protease; ATG4B cleavage of LC3-PLA2, NBD-HPC fluorescence, 1 h; inhibition, % at 8.33 µM; hit rate 0.51% among 340,000; in the data active means inhibition above about 40%
Target sequence (Q9Y4P1 whole entry, looked up): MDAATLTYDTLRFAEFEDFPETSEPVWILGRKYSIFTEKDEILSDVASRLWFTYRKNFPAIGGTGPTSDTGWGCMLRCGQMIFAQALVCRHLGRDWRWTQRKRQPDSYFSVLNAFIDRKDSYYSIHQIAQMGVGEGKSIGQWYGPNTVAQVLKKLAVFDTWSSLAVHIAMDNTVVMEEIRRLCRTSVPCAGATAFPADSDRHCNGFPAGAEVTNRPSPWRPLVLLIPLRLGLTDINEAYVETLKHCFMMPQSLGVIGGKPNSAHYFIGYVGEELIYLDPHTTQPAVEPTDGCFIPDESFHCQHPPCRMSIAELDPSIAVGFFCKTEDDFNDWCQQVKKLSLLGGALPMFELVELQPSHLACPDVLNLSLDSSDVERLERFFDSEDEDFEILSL
V-ATPase pHluor = regulators of yeast V-ATPase proton transport; S. cerevisiae, pHLuorin cytosolic pH fluorescence; hit rate 0.37% among 350,000; AID 504577; response, % at 10 µM; in the data active means response mostly above about 7.3%, no sharp cut-off; inactive means mostly below about 5.4%; further: actives read high
SUMO Mot1 rescue = inhibitors of SUMOylation pathway: yeast Mot1-301 growth rescue; growth rescue, % at 18.8 µM; hit rate 1% among 320,000; S. cerevisiae Mot1-301 growth rescue, ATP luminescence, 38.5C; percent above DMSO median, 100 means doubled;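 active means every valid replicate shows activation above 250% relative to neutral control wells; inactive means the rest, any valid replicate at or below 250%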
Efflux pump mplx = inhibitors of Candida antifungal efflux pumps expressed in yeast. S. cerevisiae Candida pump triplex, Nile Red efflux. inhibition, % at 10 µM. hit rate 0.44% among 330,000. AID 485275;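 active means plate passing quality check with inhibition over a set limit, or well fluorescence over plate mean plus 4 SD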;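 further: Nile Red retained in pooled yeast measured as flow cytometry median fluorescence; higher means more Nile Red kept so more efflux inhibition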
VATPase regulator = yeast V-ATPase proton transport regulation | response, % at 10 µM | hit rate 2% among 980 | shares compounds with V-ATPase pHluor | S. cerevisiae pHLuorin cytosolic pH; in the data active means response above about 24%
Each line names hits and unclear results; the compound was inactive in the other large screens (follow-up assays come after a bar, where shown).

Cc1nn(C)cc1CNC(=O)Nc1ccc(Br)cc1Cl	none
O=C(CCc1nnc(-c2ccc3c(c2)OCO3)o1)NC(c1cccnc1)C(F)(F)F (configuration not stated)	V-ATPase pHluor 8.6 | VATPase regulator inactive
COc1ccc(NC(=O)COC(=O)c2ccc(S(=O)(=O)N(C)c3ccccc3OC)cc2)cc1OC	none | VATPase regulator inactive
Cc1cc([N+](=O)[O-])nn1CC(=O)N(C)C1CCCCC1	none
O=C(CCCC(=O)c1ccc(F)cc1)c1ccc(F)cc1	none | VATPase regulator inactive
COc1ccc(CNS(=O)(=O)c2ccc(C3CNC(=O)C3)cc2)cc1 (configuration not stated)	V-ATPase pHluor 12 | VATPase regulator inactive
CC(C)N(C(=O)CSc1nnnn1C1CCCC1)C(C)C	V-ATPase pHluor 8.1 | VATPase regulator inactive
Cc1ccc(S(=O)(=O)O/N=C2\CCCc3ccccc32)cc1	V-ATPase pHluor 12 | VATPase regulator inactive
COc1ccc(-c2cc(C(=O)NCCCn3ccnc3)no2)cc1OC	V-ATPase pHluor 12 | VATPase regulator inactive
CCn1cc(CN2CCCC(CO)(Cc3cccc(Cl)c3)C2)cn1 (configuration not stated)	V-ATPase pHluor 13 (no result: SUMO Mot1 rescue) | VATPase regulator inactive
CCn1cc(Br)c(C(=O)Nc2nccs2)n1	V-ATPase pHluor 10 | VATPase regulator inactive
O=C(COC(=O)Cc1ccc(S(=O)(=O)N2CCOCC2)s1)Nc1ccc([N+](=O)[O-])cc1	none (no result: AI-2 QS modul)
CCCN(C(=O)COC(=O)CCC(=O)c1ccccc1)c1c(N)n(Cc2ccccc2)c(=O)[nH]c1=O	V-ATPase pHluor 9.1 (no result: AI-2 QS modul, ATG4B inh, SUMO Mot1 rescue, Efflux pump mplx) | VATPase regulator inactive
CCCCn1c(N)c(N(CCC(C)C)C(=O)COC(=O)c2ccc3ccccc3c2)c(=O)[nH]c1=O	none (no result: AI-2 QS modul, SUMO Mot1 rescue, Efflux pump mplx)
O=C(COc1ccc2c(c1)CCC2)NCc1ccc(Cl)cc1	none
CC(=O)Nc1ccc(NC(=O)CSc2nnc(NC(=O)C3CC(=O)N(c4ccc(F)cc4)C3)s2)cc1 (configuration not stated)	none
CC/C(=N\NC(=O)c1cc(C2CC2)[nH]n1)c1ccccc1	none
CCC(=O)NCc1c(Cl)cccc1-n1cccc1	none
C=CC[C@]12C[C@@H](OC)C(=O)C=C1O[C@@H](c1ccc(OC)c(OC)c1)[C@H]2C	none
O=C(COC(=O)c1ccccc1Nc1ccccc1)NCc1ccccc1	none
CN(CC(=O)Nc1ccccc1Br)C(=O)c1cc([N+](=O)[O-])ccc1N1CCOCC1	V-ATPase pHluor 7.0 | VATPase regulator inactive
CN(C(=O)CSc1nc(N)c2c3c(sc2n1)CSC(C)(C)C3)c1ccccc1	V-ATPase pHluor 9.8 | VATPase regulator inactive
Cc1ccc(S(=O)(=O)N2CCC(C(=O)N/N=C/c3cccn3C)CC2)cc1	V-ATPase pHluor 11 (no result: AI-2 QS modul) | VATPase regulator inactive
CC(C)(C)C(=O)Nc1ccccc1C(=O)NCCC(=O)Nc1ccccc1	V-ATPase pHluor 11 | VATPase regulator inactive
CC(NC(=O)c1ccc(F)cc1)C(=O)NC1=NCCS1 (configuration not stated)	none | VATPase regulator inactive
COc1ccc2nc(NC(=O)CSc3nc4ccccc4o3)sc2c1	V-ATPase pHluor 12 (no result: SUMO Mot1 rescue) | VATPase regulator inactive
COc1cc(OC)c(C(=O)OCC(=O)Nc2nnc(-c3ccccc3)o2)cc1OC	V-ATPase pHluor 12 (no result: AI-2 QS modul) | VATPase regulator inactive
Cc1ccccc1NC(=O)CSc1nnc2ccc(-c3cccnc3)nn12	V-ATPase pHluor 10 | VATPase regulator inactive
CC(N=C1CC(C)(C)CC(=O)/C1=C(/O)CCCN1C(=O)c2ccccc2C1=O)C(=O)O (configuration not stated)	none
COCCn1c(SCC(=O)N2CCc3ccccc32)nc2c(c1=O)SC(C)C2 (configuration not stated)	none
Cc1ccsc1C1Nc2ccccc2C(=O)N1O (configuration not stated)	none
Cc1ccc(C(=O)Nc2ccc(N3CCCCC3)cc2)cc1	V-ATPase pHluor 9.9 (no result: AI-2 QS modul) | VATPase regulator inactive
Cc1ccc2c(c1)[C@H]1[C@H](CO2)[C@H](c2ccccc2)[C@]2(C)C(=O)Nc3cc(Cl)ccc3C(=O)N12	none (no result: AI-2 QS modul)
CC(Oc1ccccc1)C(=O)NC1=NCCS1 (configuration not stated)	V-ATPase pHluor 7.3 | VATPase regulator inactive
O=C(CCNS(=O)(=O)c1ccccc1F)OCc1ccccc1Cl	none (no result: AI-2 QS modul)
Cc1cc(Cl)c(S(N)(=O)=O)cc1OCC(N)=O	none
O=C(NC(=S)Nc1ccc(F)c([N+](=O)[O-])c1)c1ccccc1F	none
CC1CCN(CCOc2cccc(Br)c2)CC1	none
C[C@H]1CN([C@@H](C)CO)S(=O)(=O)c2ccc(C#Cc3ccccn3)cc2O[C@@H]1CN(C)C(=O)C1CC1	none (no result: AI-2 QS modul, ATG4B inh, SUMO Mot1 rescue, Efflux pump mplx)
CCC(C)c1ccc(-c2cc(C(=O)OCC(=O)Nc3cc(C)on3)c3ccccc3n2)cc1 (configuration not stated)	none
Cc1cc(C)c(NC(=O)CSc2nc3ccc(N4C(=O)c5ccccc5C4=O)cc3s2)c(C)c1	V-ATPase pHluor 9.0 | VATPase regulator inactive
CCOc1cc(/C=C/C(=O)c2ccc3c(c2)OCCO3)ccc1OCC(=O)N(C)C	V-ATPase pHluor 15 | VATPase regulator inactive
CCCOc1ccc(NC(=O)C2CC(=O)N3CCCN=C3S2)cc1 (configuration not stated)	none
CCC1SC2=NC(C)=C(C(=O)OC)C(c3ccc(C(=O)OC)cc3)N2C1=O (configuration not stated)	none
C/C(CC(=O)Nc1ccccn1)=N\NC(=O)c1cnccn1	V-ATPase pHluor 16 | VATPase regulator inactive
Cc1cccc(N(CC(=O)Nc2ccccc2F)S(C)(=O)=O)c1	none
O=C(NCCCNC(=O)c1ccc(F)cc1)c1ccc(F)cc1	none | VATPase regulator inactive
COc1ccc(OC)c(CCNC(=O)CCC(=O)N2CCOc3ccc(C)cc32)c1	none
O=C(C1CC(=O)N(c2ccc3c(c2)OCCO3)C1)N1CCN(c2cccc(C(F)(F)F)c2)CC1 (configuration not stated)	none
CCOc1ccc(NC(=S)NCc2nc3ccccc3[nH]2)cc1	V-ATPase pHluor 11 | VATPase regulator inactive
CCOC(=O)Cn1c2ccccc2c2nc3ccccc3nc21	none | VATPase regulator inactive
COc1ccccc1CN1CC(C(=O)NCCCc2ccc(F)cc2)CCC1=O (configuration not stated)	V-ATPase pHluor 13 | VATPase regulator inactive
COc1ccccc1CCNC(=O)C1CCC(=O)N(Cc2ccccc2OC)C1 (configuration not stated)	none
CCCCCCCCN1[C@@H](CC(=O)O)c2cc(C(F)(F)F)ccc2S1(=O)=O	none
O=C(O)CCC(=O)NCC(=O)c1ccc(F)cc1	none | VATPase regulator inactive
Cc1cccc(C)c1NC(=O)CN1CCc2ccccc2C1	none
Cn1c(=O)[nH]c(=O)c2c1nc1n2CC(COc2ccc3ccccc3c2)O1 (configuration not stated)	none
O=C(CNc1ccccc1F)Nc1cccc(S(=O)(=O)N2CCCCC2)c1	none (no result: AI-2 QS modul, SUMO Mot1 rescue, Efflux pump mplx)
CCN(CC)C(=O)c1cc2cc([N+](=O)[O-])ccc2s1	V-ATPase pHluor 19 | VATPase regulator inactive
Cc1cccc(NCCC(=O)c2ccc([N+](=O)[O-])cc2)c1C	V-ATPase pHluor 96 | VATPase regulator inactive
Cc1cccc(/C(N)=N/OC(=O)Cc2cccc3ccccc23)c1	none
O=C(CCS(=O)(=O)Cc1ccccc1)Nc1ncc([N+](=O)[O-])s1	none
CC1=NOC(=O)/C1=C/c1ccc2c(c1)OCO2	V-ATPase pHluor 11 | VATPase regulator inactive
COc1ccc2c(c1)N(C(=O)CSc1n[nH]c(C)n1)C(C)(C)C=C2C	none

Compound activity (PubChem BioAssay)
